Measurements reported in the supplement of paper PMC12632987.

T1: USP38, Q8NB14
T1 chain: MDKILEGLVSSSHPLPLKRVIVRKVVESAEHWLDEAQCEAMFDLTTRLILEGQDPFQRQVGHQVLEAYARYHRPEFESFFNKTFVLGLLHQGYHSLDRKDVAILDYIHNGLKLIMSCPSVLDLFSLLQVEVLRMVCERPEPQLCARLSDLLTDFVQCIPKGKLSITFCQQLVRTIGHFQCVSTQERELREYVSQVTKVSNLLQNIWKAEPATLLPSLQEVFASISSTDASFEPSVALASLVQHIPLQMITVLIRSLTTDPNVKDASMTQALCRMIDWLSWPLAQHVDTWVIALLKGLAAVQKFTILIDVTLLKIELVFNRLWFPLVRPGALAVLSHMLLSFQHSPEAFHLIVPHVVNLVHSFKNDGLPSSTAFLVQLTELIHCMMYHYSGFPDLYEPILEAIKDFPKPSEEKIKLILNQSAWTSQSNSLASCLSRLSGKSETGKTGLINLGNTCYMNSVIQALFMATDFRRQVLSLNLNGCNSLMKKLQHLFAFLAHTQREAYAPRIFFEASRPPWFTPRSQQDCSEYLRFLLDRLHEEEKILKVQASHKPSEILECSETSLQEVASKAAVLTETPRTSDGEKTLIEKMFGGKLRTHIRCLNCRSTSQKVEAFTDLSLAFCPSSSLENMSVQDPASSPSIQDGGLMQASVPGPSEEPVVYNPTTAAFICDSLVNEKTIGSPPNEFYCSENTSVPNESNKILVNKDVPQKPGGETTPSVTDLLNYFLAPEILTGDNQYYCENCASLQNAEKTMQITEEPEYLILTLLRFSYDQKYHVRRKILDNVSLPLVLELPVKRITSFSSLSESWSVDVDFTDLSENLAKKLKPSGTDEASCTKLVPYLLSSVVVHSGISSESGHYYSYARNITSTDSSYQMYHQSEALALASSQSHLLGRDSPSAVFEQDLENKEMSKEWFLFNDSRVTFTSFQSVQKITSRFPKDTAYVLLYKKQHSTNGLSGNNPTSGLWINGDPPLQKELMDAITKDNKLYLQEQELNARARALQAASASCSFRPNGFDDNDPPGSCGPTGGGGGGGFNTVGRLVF


Molecular target: T1, USP38, Q8NB14
Test: median log2 fold change of GCK-ALFA target abundance (FLAG IP / Myc IP barcode read proportion) (log2 ratio); each designed protein is fused to an ALFA-tag nanobody in HEK293 cells to bring the named protein to FLAG-tagged glucokinase (GCK); Myc marks an untargeted standard; higher = target protein stabilised (more abundant)
Details: target protein: 3xFLAG-MCP-GCK-ALFA reporter; HEK293 landing pad (RPLP)
In short: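 Sequencing of reverse-transcribed, amplified circular RNA barcodes from anti-FLAG and anti-Myc immunoprecipitates provided the readout for an ALFA-nanobody-fused binder library recombined into HEK293 landing-pad cells. Those cells were induced with 2 μg mL^−1 doxycycline, transfected with a plasmid expressing a FLAG-tagged target and a Myc-tagged standard, and lysed after 48 h. Target abundance is the per-binder median log2 ratio of FLAG to Myc barcode read proportions. Only barcodes at a proportion of ≥10^−7 in both replicates and binders with ≥3 barcodes per replicate were kept, with a 10^−6 pseudocount added before the two replicates were pooled.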

| Binder | median log2 fold change |
| --- | --- |
| usp_38_diff_out_14_2_111 (protein) AKEELEKATKETLEVLKEATKLAKELKEEVKKDPSKAEEARKKLFEAHDKAGDAVGELNKLILENKELRELNKKATEEVNKAITEYTKATLEALETIAEA | -0.197 |
| usp_38_diff_out_14_2_116 (protein) AVEEIKAATDATLATLAAATAALAELKKRVEADPSLAEEARAEAFAAWDAAADAVGALNRLMEANREHRAERKEATAKINAALTTLTAALTETLEAAAAA | -0.132 |
| usp_38_diff_out_14_2_118 (protein) GEEELKEKKKATLATLDDAIAKAKALEAAVKADPSIAEQARAELRKAWDAAADAVGELERLIREHPEHRELNKEAIKEVNEKLTELTEALLAALQTIAEA | -0.0211 |
| usp_38_diff_out_14_2_79 (protein) MEEKAKEVLKKLEEKTKEVKKVTEELEKALSGSKEEIEKAVEKAFKVLDEAGKVSAEAEEVRRENPKFRAEFKKAFKELDKELSKLSKAILEALEKIAEL | -0.624 |
| usp_38_diff_out_13_93_71 (protein) STEEEIERLVEEAEERARRELEEMREEVEAGKLNVEEVLERSSELFRWLVEKYNEIKKLAKEAGLEELLKEAEERFNELINKATEEVTEMLEKVAERELA | -0.429 |
| usp_38_diff_out_13_93_75 (protein) SLEDEAAALLAEIRAEAEALAAELEALAEAGKITIEEVLERTSALVDRIAERTRAMVARLRAAGLEALARRLEEEVNRILLDLTERVGRILERLAEREAA | 0.213 |
| usp_38_diff_out_13_93_70 (protein) SAEEKIKKLIEETKEKAKKKLEEMEEKVEAGELDVEEVLEEYSELMKYIVETHNEIEKLAKENGLEELLKEANKEFNELINETTEKVTEMLEKVAERQLA | -0.785 |
| usp_38_diff_out_14_2_109 (protein) KEEELKKKKEETLKKLDEAIKKAKELKEEVKKDPSKKEEAFKELFEKHDEAADAVGELNKLILENKELRELNKEVTEEVNKKITEYTEAVLEALEEIAEA | -0.1 |
| usp_38_diff_out_14_2_121 (protein) AKEELEKATKKALETLDKALEEAKRLKEEVKKDPSKAEEAFKRLREAWDKAADAVGELNKLMLEHKEEKETIKEATEKVNKKITELTKATLEALEEAAKA | -0.64 |
| usp_38_diff_out_14_2_120 (protein) AVEEIKKATDDTLAKLDAAIAAAKALTAQVKADPSLKEQARAALNAAWDAAGDAVGALNKLLEANKEEKATNKEATAKTNAAITELTAAVLDALTTIEEA | -0.172 |
| usp_38_diff_out_14_2_104 (protein) AKATIEAATAAALKAIDDGKKRLEELTKKVKEDPSKAEEAREEILAVWDEVGDAVGALAATLRANPAERATNKAATAEVNKALTEFTKKALEALEVAEEA | 0.0445 |
| usp_38_diff_out_13_93_74 (protein) DLEARVEALLAAQEAEADALAAELAARAAAGEITVEEILERSSALADRIAEETRRAVAELEAAGEAALARRLRERTAEILLRLTERVGAILEELAAREAA | 0.136 |
| usp_38_diff_out_14_2_110 (protein) AEEKLKKATKETLATLKEAIKLAKELKKEVKKDPSKKEEARKKLFEAHDKAADAVGKLAKLIEENKELRELNKKATKEVDKAITEYTKAALEALEEIEKA | -0.599 |
| usp_38_diff_out_13_93_72 (protein) SAEEEIEKILKEVEEEAEKELEELEKEVAAGRLTVEEVLRRAGELFSYIVKKHQEIEKIAKENGLEALLKEATEKVNELINKVTERVTAMLERVAARQLA | -0.469 |
| usp_38_diff_out_14_2_108 (protein) AADKIKAATDATLAALEAAIAKAKELKERVKKDPSLAEEARKELFEAWDAVGDKVGALAKLLEENKAERATNKKATAEVNKALTEYTKAVLEALEEIAKA | -0.78 |
| usp_38_diff_out_14_2_101 (protein) AEEEIKKKKEETLKKLEEGIERLKKLKEEVKKDPSLAEKARKEAFEIHDEVADKVGELHKLILKNPELKELNKKAIKEVNEKLTEFTEALLEALEEAAAA | 0.0029 |

| Binder | median log2 fold change |
| --- | --- |
| usp_38_diff_out_14_2_117 (protein) GEEEIKKATEETLKVLKEAIKKLKELKKRVEEDPSKAAEATEEAFRAWDKAADAVGALNKLLEAHKEHREENKKATKEVNKAITELTEALTELLTAAAEA | -0.0949 |
| usp_38_diff_out_14_2_100 (protein) GEEELKAATDATLKTLDAAIKEAKELKKEVEEDPSKAEEARKRLFEAWDKAADAVGALAKLMEEHKELRELNKEAVEKVNKRITELTKVALEALELAAKA | -0.611 |
| usp_38_diff_out_14_2_115 (protein) AVEELKKKTEETLKVLDEAIKKLKELTERVKKDPSTAEEAVKEAFKAWDKAADAVGELNKLILANREHRAENKEATKKVNEKITELTKALTEALTLAAEA | -0.246 |
| usp_38_diff_out_14_2_102 (protein) AEAEIEKATEETLAVLEEAIKKFEELEKEVEEDPSKAEEAFERILEEWDRAADAVGALARLLEAHPEVRETRKKAVAEVNEALTRLTEKATRALEKAAEA | -0.0129 |
| usp_38_diff_out_13_93_73 (protein) DPAEELRREAEELIEELRRRTDELVARLEAGEITIEEALARFSELMDEAAERLRELIARAEALGLEALAREIRRRVLEAMVEATERLGAALERAAEREAA | -0.395 |
| usp_38_diff_out_13_93_77 (protein) SLEEKAKALLAEIEARAKALLEELEELAERGEITIEEVLERSSALFDEIAAETRAMVAELEAAGKKALAEELKKKVNEIILDATEGIGKILERLAEREAA | -0.0527 |
| usp_38_diff_out_14_2_106 (protein) GEEEIKKATEETLKAIKEAIEKAKELKEKVKKDPSLAEEARKELFEAHDKVGDKVGALAKLIEEHKEYRETNKKAVKEVNEALKEYTEAVLELLEEIAEA | -0.23 |
| usp_38_diff_out_14_2_107 (protein) AKEEIKKKTEETLKALDEAIKAAKKLKEEVKKDPSLAEKARKELFKLWDEVGDKVGELAKLLEENKEERETNKEAVEKVNEALTKFTKAVLEALEEIEKA | -0.442 |
| usp_38_diff_out_14_2_78 (protein) MEEKVKKLKEEIEKLLEEAKKLLEEAKKLLKEGDELAEEVLEKLDKAFDKLGELAKLLRELRELDPSQRAFVKEMTKKANELIDELTELRTEALLILAER | 0.219 |
| usp_38_diff_out_14_2_114 (protein) GEAEIKAATAETLAVLEEAIKKLKELTERVKADPSKAEEARKEAFEAWDKAADAVGALRKLMEAHREHRAEIKEATAKVNEAITKLTEALTETLELAAEA | -0.239 |
| usp_38_diff_out_14_2_113 (protein) AEEELKKAAEKTLKVLDEAIKNLKALKKKVEADPSKAEEATKEAFAAWDKAADAVGELNKLIEANREHRAERKEVTEKVNKKITELTDALTELLTAAAEA | -0.258 |
| usp_38_diff_out_14_2_122 (protein) AEAELEAAAAATKATLEDAIKRVKELLEEVKKDPSKAEEALKELRRLWDEAADAVGALARLMEAHRELRALRKRITAEVNALITEFTEAVLELLEEIAEA | -0.56 |
| usp_38_diff_out_14_2_119 (protein) AKAEIAKATAATLATLAAAIKKAKELTKKVKADPSLKEKARAELDKAWDAAGDAVGALNTLLLANKDLKAENKKATAATNAAITELTKTYTEALEAIEEA | -0.186 |
| usp_38_diff_out_14_2_105 (protein) GEEEIKKATDKTLKKLEEATKKFKELKEKVKKDPSLAEEARKEAFKAWDEAGDAVGALAKLIEENKEHRATNKEATEKVNKALTEYTKAVLELLEEIAEA | -0.792 |
| usp_38_diff_out_14_2_112 (protein) AKEELEKKKEETLKTLEEAIKKAKELKKEVEKDPSKKEEAFKELRKKHDEAADKVGELNKLILENKELRELNKKVTEEVNEKIKEYTEAVLEALEKIAEA | 0.0138 |
| usp_38_diff_out_13_93_76 (protein) TLEEKAEALLAEIRKRAEELLKELKKLAEEGKITIEEVLERSSKLFDEIAERTRAMVAELRAAGKEALAERVEKEVNEIILKATEGVGKILEFLAEKEAA | 0.124 |
